# Out of some 220,000 compounds screened, about 2,000 (0.91%) were called active. Roughly 2% stayed inconclusive and do not appear here. A selection follows. Results with a measured potency or affinity are listed apart. A number with no mark means an inactive call. Cut-off read from the data, not from the text of the source: inconclusive = inhibition above about 80% without an active follow-up result; inactive = below that; test concentration not stated here.
# Assay: M. tuberculosis H37Rv growth inhibitors, H37Rv strain (AID 1626);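 note: bacteria incubated seven days before Alamar blue readout; 0% = bacteria only wells and 100% = bacteria with antibiotic wells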
# Details: hits give high values, concentration not given here
row,Compound,inhibition [%]
1,CN(CCO)c1nc(N)c(C#N)c(CC#N)c1C#N,-7.58
2,CCOc1ccccc1N1CCN(CC(=O)NC(=O)NCc2ccco2)CC1,-1.18
3,COc1ccc(NC(=O)N2CCCCCC2)c(OC)c1,-4.07
4,Cn1c(N)c(C(=O)COC(=O)c2cnc(Cl)c(Cl)c2)c(=O)n(C)c1=O,-6.46
5,CC(C)Cn1c(N)c(C(=O)COC(=O)c2ccc(Cl)cc2)c(=O)n(C)c1=O,11.4
6,COc1ccccc1CNc1nc2nc3c(c(=O)n2[nH]1)CCC3,0.1
7,CCOc1ccccc1CNc1nc2nc3c(c(=O)n2[nH]1)CCC3,-2.76
8,O=c1c2c(nc3nc(NCc4cccc(Cl)c4)[nH]n13)CCC2,2.7
9,O=c1c2c(nc3nc(NCc4ccccc4Cl)[nH]n13)CCC2,-14.3
10,O=C(CO/N=C/c1ccccc1OC(F)F)NCc1ccco1,-2.9
11,O=S(=O)(c1ccc(Cl)nc1)N1CCN(c2ncccn2)CC1,-8.21
12,CN(C)CCCNc1ncc(C(F)(F)F)cc1Cl,4.38
13,CC1=C(C(=O)Nc2ccc(C)cc2C)C(c2ccc(Cl)cc2)n2nc(C(=O)OC(C)C)nc2N1 (stereo not drawn),5.54
14,CN(C)CCNC(=O)/C(=C/c1ccc(-c2ccc(Cl)cc2)o1)NC(=O)c1ccccc1,10.2
15,CN(C)CCNC(=O)/C(=C/c1ccc(-c2cccc(Cl)c2)o1)NC(=O)c1ccccc1,5.87
16,CN(C)CCCNC(=O)/C(=C\c1ccc(-c2cccc([N+](=O)[O-])c2)o1)NC(=O)c1ccccc1,-5.38
17,CN(C)CCCNC(=O)/C(=C\c1ccc(-c2ccc(Br)cc2)o1)NC(=O)c1ccccc1,6.54
18,COC(=O)C1=C(c2cc3ccccc3s2)C[C@@H]2CC[C@H]1N2C(=O)NCCCOC(C)C,-2.33
19,Cc1cccc(/N=C/c2c(C)[nH]n(-c3ccccc3)c2=O)n1,-10.6
20,O=C(Cn1nc(CNc2ccc(Cl)cc2)[n+]2c1CCCCC2)c1ccccc1,9.42
21,O=C(Cn1nc(CNc2ccc(Br)cc2)[n+]2c1CCCCC2)c1ccc([N+](=O)[O-])cc1,28.2
22,COC(=O)CN1C(=O)[C@@H]2[C@H](C1=O)[C@@H]1CC(C(=O)OC)=C[C@@H](C(=O)OC)[C@@H]3C1=C(C(=O)[C@@]3(C)NC(=O)c1ccccc1)[C@@H]2C,-6.86
23,CS(=O)(=O)N(CCc1ccccc1)CC(=O)NCc1ccccc1Cl,6
